# In the library only some 22% were active in any assay of this set; here they are far more common.
# Shiga inhibitor: blocks Shiga toxin action in Vero cells. 9.2% of 290,000 active. Vero cells, Shiga toxin protein synthesis inhibition reporter. inhibition, % at 38.7 µM; in the data active means inhibition mostly above about 28%, no sharp cut-off; inactive means mostly below about 43%; further: 0% is about no effect
# Pf growth 48h: P. falciparum growth inhibition at 48 hours (one generation) | P. falciparum luciferase growth in erythrocytes, 48 h | Potency, µM (highest dose often 28.7 µM), for the others: at the highest dose activity change, negative = inhibition, most hits filed as inhibitors | 5.9% of 310,000 active | AID 504832; further: potency means the concentration at half of the fitted maximal effect; on the % scale 0 is the no-effect control and ±100 the full control effect
#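 In quantitative HTS format, infected erythrocytes bearing luciferase-reporter parasites were treated for a single generation at 37 C. Luminescence after adding detection reagent served as the growth measure.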
# LmPK inhibitor: blocks Leishmania mexicana pyruvate kinase activity; Q27686; purified LmPK, Kinase-Glo ATP luminescence, 1 h; Potency, µM (doses to about 57.5 µM), without a hit: at the top dose activity change, negative = inhibition, actives largely listed as inhibitors; 0.37% of 290,000 active; AID 1721; further: potency means the concentration at half of the fitted maximal effect; on the % scale 0 is the no-effect control and ±100 the full control effect
# Target sequence (Q27686 whole entry, looked up): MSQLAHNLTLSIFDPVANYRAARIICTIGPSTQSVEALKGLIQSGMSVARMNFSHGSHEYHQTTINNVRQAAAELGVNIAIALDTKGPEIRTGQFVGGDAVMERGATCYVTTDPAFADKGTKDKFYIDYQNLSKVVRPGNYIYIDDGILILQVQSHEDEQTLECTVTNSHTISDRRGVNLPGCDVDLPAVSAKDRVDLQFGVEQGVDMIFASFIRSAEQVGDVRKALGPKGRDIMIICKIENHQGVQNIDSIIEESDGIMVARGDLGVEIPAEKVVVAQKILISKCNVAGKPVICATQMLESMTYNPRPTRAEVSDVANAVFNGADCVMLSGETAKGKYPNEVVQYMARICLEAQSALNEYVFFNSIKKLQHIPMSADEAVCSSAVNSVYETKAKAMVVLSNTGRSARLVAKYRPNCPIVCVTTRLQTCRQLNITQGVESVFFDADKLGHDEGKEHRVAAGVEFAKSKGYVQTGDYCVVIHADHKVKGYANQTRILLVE
#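 Kinase-Glo luminescence read after 1 h RT reaction of 0.1 nM LmPK with 0.5 mM PEP and 0.1 mM ADP. Activity scaled between uninhibited and enzyme-free controls.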
# Cycloheximide cs: affects cycloheximide protein synthesis inhibition readout, counter-screen. cell reporter, cycloheximide protein synthesis inhibition counterscreen. max response, %. 12% of 300,000 active. AID 2314; in the data active means max response mostly above about 13%, no sharp cut-off; inactive means mostly below about 14%; further: read at 38.3 µM for the half of the compounds with a filed dose; 0% is about no effect
# Pf growth 96h: P. falciparum growth inhibition at 96 hour, primary screen for plastid delayed-death inhibitors; P. falciparum luciferase reporter growth, 96 h; Potency, µM (highest dose often 28.7 µM), for inactives: at the top dose activity change, negative = inhibition, most hits filed as inhibitors; 6.9% of 320,000 active; further: potency means the concentration at half of the fitted maximal effect; on the % scale 0 is the no-effect control and ±100 the full control effect
#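 Compounds incubated with erythrocytes infected by luciferase-expressing P. falciparum (2% hematocrit, 0.05% parasitemia final) for 96 hours, 37 C in 5% CO2. Growth inhibition scored as decreased luciferase luminescence.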
# Active calls of the source: *; i = inactive; ? = inconclusive; nt = not tested or not shown; + = active, no number; [ ] = dose if it differs, or a comment. Unless noted, the call rests on the fitted dose curve; in most records, active means well fitted inhibition curve with a large enough effect; inconclusive means small, poorly fitted or top-dose-only effect, or another doubt; inactive means no such curve, though single readings can be large or run the other way.
SMILES,Shiga inhibitor,Pf growth 48h,LmPK inhibitor,Cycloheximide cs,Pf growth 96h
C/C(=N\Nc1cccc(C(F)(F)F)c1)c1ccc(O)cc1,50.5*,-29.1%,-1.3%,22.6,-19.1%
O=C(COC(=O)c1ccccc1Nc1ccc(SC(F)F)cc1)NC1CC1,75.0*,?,-20.1%,72.9*,0.0%
CCCCCCCCOc1c(OC)cc(/C=C/C(=O)N2CCN(c3ccc(C)c(C)c3)CC2)cc1OC,19.0,nt,nt,5.3,nt
CC(C)(C)c1ccc(OCC(=O)N/N=C/c2cc(Br)ccc2OC(=O)c2ccco2)cc1,-4.3,2.08µM*,0.8%,11.2,?
Cc1ccc(C(=O)N[C@@H](C)CN2C3=NC[C@H](Cc4ccccc4)N3C[C@H]2Cc2ccc(O)cc2)cc1Br,-3.5,2.08µM*,0.7%,-6.8,1.31µM*
COc1ccc(-c2noc(CCC(=O)NCCc3ccccc3)n2)cc1,44.5,0.0%[0.00184 µM],0.3%,24.8*,-5.7%
O=C(c1ccco1)c1coc2c1cc(O)c1ccccc12,99.6*,?,-2.5%,31.6*,?
CC1(c2ccncc2)Nc2ccccc2-c2nc3ccccc3n21 (stereo not given),28.5,3.29µM*,-5.0%,16.0*,2.62µM*
Cc1cccc(NC(=O)CN(C)C(=O)C2CC2)c1C,nt,-0.6%,nt,nt,3.8%
COc1ccc2c(c1)oc(=O)c1ccccc12,71.0*,37.5%,4.1%,33.4*,1.2%
COc1ccc(N)cc1NC(=O)CN1CCCC1,nt,5.8%,3.4%,-5.0,0.117µM*
CC(=O)CSc1nc2ccccc2s1,61.4,83.7%,-5.7%,24.7*,57.3%
CCN1CCN(c2ccc(NC(=O)c3ccco3)cc2Cl)CC1,59.0*,31.9%,-0.1%,26.5*,40.6%
O=C(CSc1nnc(NC2CC2)s1)NN1C(=O)NC2(CCCCC2)C1=O,nt,-17.0%,nt,nt,-21.2%
COc1ccccc1OCC(=O)NNC(=O)CCCC(=O)NNC(=O)COc1ccccc1OC,nt,?,-1.2%,-1.8,89.6%
CCc1nc(C)cn1S(=O)(=O)c1cc(C)c(OC)c(C)c1C,-5.8,nt,5.2%,-6.1,4.4%
Brc1ccc(-c2nn3c(-c4ccncc4)nnc3s2)o1,12.6,6.0%,-3.6%,1.8,45.5%
COc1cccc(-c2nn(-c3ccccc3)cc2/C=C\C(=O)c2cccs2)c1,21.8,?,3.2%,9.8,?
Cn1c(=O)c2c(nc(CN3CCN(Cc4ccccc4)CC3)n2Cc2ccc(Cl)cc2)n(C)c1=O,-18.0,nt,1.6%,-8.4,2.62µM*
O=c1c(Cc2c(F)cccc2Cl)c(O)ccn1CC1CCCO1 (stereo not given),-5.3,-9.1%,-0.8%,-3.5,-34.7%[5.75 µM]
CCN(CC(=O)Nc1ccc(N2CCOCC2)cc1)C(=O)c1ccc(C(F)(F)F)cc1,-1.5,-2.3%,1.6%,-2.9,20.6%
CC(C)(C)c1csc(NC(=O)C2COc3ccccc3O2)n1 (stereo not given),87.0*,37.7%,-2.9%,42.2*,54.9%
O=C(Cn1nnc(-c2cccs2)n1)Nc1ccccc1C(F)(F)F,-8.6,-0.6%,-6.2%,3.0,0.294µM*
CCN(CC)c1ccc(S(=O)(=O)N2CCOCC2)cc1NC(=O)CSc1n[nH]c(N)n1,44.1*,8.2%,2.0%,44.8*,0.7%
COc1cccc(NC(=O)CCNS(=O)(=O)c2cccc3nonc23)c1,-5.4,21.6%,5.4%,-5.2,-3.1%
SMILES,Shiga inhibitor,Pf growth 48h,LmPK inhibitor,Cycloheximide cs,Pf growth 96h
COCC(C)n1c(C)cc(C(=O)CN2C(=O)NC3(CCCCC3C)C2=O)c1C (stereo not given),52.2,?,0.1%,0.9,?
CC(=O)c1ccc(NC(=O)C2C3CCC(C3)C2C(=O)O)cc1 (stereo not given),35.0,-4.6%,0.0%,7.8,13.1µM*
COc1ccc(C(=O)Nc2nnc(S(=O)(=O)N(C)Cc3ccc(F)cc3)s2)cc1OC,-5.2,13.6%,0.6%,-3.4,2.0%
CCOCCn1c(N2CCN(c3ccccc3)CC2)nc2c1c(=O)n(C)c(=O)n2C,5.9,?,-0.9%,-2.2,nt
COc1ccc(NC(=O)c2sc3nc(-c4cccnc4)ccc3c2N)cc1,17.8,-0.8%,-0.6%,-2.1,-6.5%
COc1ccc(CCNC(=O)c2cc3c(=O)n4ccccc4nc3n(CCN3CCOCC3)c2=N)cc1,19.1,?,6.3%,-1.8,?
Cc1cc(C(=O)OCC(=O)c2cccc([N+](=O)[O-])c2)c2ccccc2n1,-11.9,2.6%,-1.0%,-1.9,?
CCc1cccc(NS(=O)(=O)c2ccc3c(c2)n(C)c(=O)n3C)c1,11.6,-13.9%,2.5%,-0.6,4.65µM*
Cc1cc(C)c(C#N)c(SCc2ccccc2)n1,-7.5,?,0.8%,-0.9,21.5%
CCOC(=O)N/N=C/c1c(F)cccc1F,35.5*,36.9%,-10.2%,25.4*,66.3%
CN(CCC#N)C(=S)Nc1ccc(S(=O)(=O)N2CCOCC2)cc1,0.9,-5.9%,6.4%,-3.1,7.8%
CCN1C(=O)/C(=C\N2CCN(C(=O)c3ccco3)CC2)SC1=S,-7.5,-26.5%,0.1%,8.9,?
COc1cc(SC)ccc1C(=O)Nc1ccc2ncccc2c1,30.4*,180.9%,-7.8%,27.1*,107.0%
COc1ccccc1N1CCN(/N=C\c2ccccc2)CC1,nt,45.0%,20.8%,56.6*,?
Cc1cc[n+](Cc2ccccc2)c(N)c1,nt,?,nt,nt,-0.9%
CC1CCN(S(=O)(=O)c2cnc[nH]2)CC1,18.2,0.2%,1.6%,3.5,?
O=C(Cn1cc(S(=O)(=O)N2CCN(c3ccccc3F)CC2)c2ccccc2c1=O)NCCCN1CCCCCC1,-8.1,?,16.2%,-3.9,-12.3%
COc1ccc(-c2csc(Nc3cccnc3)n2)cc1OC,+,?,-3.5%,21.3,145.6%
CC(=O)N1CCN(C(=O)c2ccc3oc(CCCc4ccccc4)nc3c2)CC1,15.9,0.0%,4.2%,34.5*,13.1µM*
COCc1ccc(C(=O)N(C)C2CCCN(Cc3ccccc3F)C2)o1 (stereo not given),-2.5,?,-5.1%,3.3,2.94µM*
CN1CCN(c2nc3c(c(=O)[nH]c(=O)n3C)n2CCCSc2nnnn2-c2ccccc2)CC1,10.2,?,0.4%,6.1,9.28µM*
Brc1ccc(-c2nn3c(-c4ccccn4)nnc3s2)o1,24.6,-26.2%,5.4%,14.2*,?

# Screening results from PubChem BioAssay.
